{
  "source": "PubChem BioAssay (Tox21)",
  "note": "Records with an inconclusive call do not appear. Values without a mark were called inactive. Unless noted, calls come from the whole dose curve; as a rule, active = well fitted cell-killing curve with a large enough effect in the repeat runs (not every such curve was filed as active); inconclusive = weak or mixed curves, or effect the other way; inactive = no such curve, though single readings can be large or run the other way. % is set by controls: 0 for no effect and ±100 for the full control effect.",
  "data": [
    {"test_system": "not listed separately", "assay": "qHTS assay to identify small molecule agonists of the farnesoid-X-receptor (FXR) signaling pathway - cell viability counter screen (AID 743218; active = well fitted cell-killing curve with a large enough effect in the repeat runs; note: nearly all actives have a fitted effect of over 45% in size)", "conditions": "FXR-bla HEK293T viability, CellTiter-Glo luminescence, 16 h; series mostly up to 62.6 µM; viability change, negative = cytotoxic: at the top concentration", "outline": "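FXR-UAS-bla HEK 293T cells, plated 5 h at 37 C, were exposed to compounds for 16 h at 37 C. CellTiter-Glo was then added to the same wells as the bla readout; luminescence read after 30 min at room temperature.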", "values": [
      {"smiles": "CCC(=O)OCCC(C)CCC=C(C)C", "note": "(stereo unspecified)", "viability change, negative = cytotoxic": "-0.0042%"},
      {"smiles": "C=CCOc1c(Br)cc(C(C)(C)c2cc(Br)c(OCC=C)c(Br)c2)cc1Br", "viability change, negative = cytotoxic": "16.5%"},
      {"smiles": "NS(=O)(=O)c1cc2c(cc1Cl)NC(CC1CCCC1)NS2(=O)=O", "note": "(stereo unspecified)", "viability change, negative = cytotoxic": "1.06%"},
      {"smiles": "CC(=O)c1ccc(OCC(=O)N2CCCCC2)cc1", "viability change, negative = cytotoxic": "-1.24%"},
      {"smiles": "O=S(=O)(O)CCO", "viability change, negative = cytotoxic": "20.4% [at 81.1 µM]"},
      {"smiles": "CNCc1ccccc1", "viability change, negative = cytotoxic": "2.8%"},
      {"smiles": "CN=C(NC#N)NCCSCc1csc(N=C(N)N)n1", "viability change, negative = cytotoxic": "13.2%"},
      {"smiles": "C=C[Si](C)(C)O[Si](C)(C)C=C", "viability change, negative = cytotoxic": "1.47%"},
      {"smiles": "COc1ccc(N=Nc2cc(C)c(N=Nc3ccc(S(=O)(=O)O)cc3)cc2OC)cc1", "viability change, negative = cytotoxic": "2.58%"},
      {"smiles": "CC(=O)OC(C)c1ccccc1", "note": "(stereo unspecified)", "viability change, negative = cytotoxic": "12.6%"},
      {"smiles": "O=S1(=O)CCCC1", "viability change, negative = cytotoxic": "-0.514% [at 81.1 µM]"},
      {"smiles": "Cc1cccc(C(=O)O)c1[N+](=O)[O-]", "viability change, negative = cytotoxic": "-7.34%"},
      {"smiles": "NC(=O)C1(N2CCCCC2)CCN(CCCC(=O)c2ccc(F)cc2)CC1", "viability change, negative = cytotoxic": "-2.37%"},
      {"smiles": "O=C(O)Cc1cccc(-c2cc(CCCCCCc3ccc(O[C@H]4O[C@H](CO)[C@@H](O)[C@H](O)[C@@H]4O)c(-c4cccc(CC(=O)O)c4)c3)ccc2O[C@H]2O[C@H](CO)[C@@H](O)[C@H](O)[C@@H]2O)c1", "viability change, negative = cytotoxic": "5.41% [at 0.55 µM]"},
      {"smiles": "O=C(Oc1ccccc1C(=O)O)c1ccccc1O", "viability change, negative = cytotoxic": "27.1%"},
      {"smiles": "CN[C@@H]1[C@H](O)[C@H](NC)[C@H]2O[C@@]3(O)C(=O)C[C@@H](C)O[C@H]3O[C@@H]2[C@H]1O", "viability change, negative = cytotoxic": "-10.6%"}
    ]},
    {"molecular_target": "Bile acid receptor (Homo sapiens) (UniProt Q96RI1)", "sequence (Q96RI1 whole entry, looked up)": "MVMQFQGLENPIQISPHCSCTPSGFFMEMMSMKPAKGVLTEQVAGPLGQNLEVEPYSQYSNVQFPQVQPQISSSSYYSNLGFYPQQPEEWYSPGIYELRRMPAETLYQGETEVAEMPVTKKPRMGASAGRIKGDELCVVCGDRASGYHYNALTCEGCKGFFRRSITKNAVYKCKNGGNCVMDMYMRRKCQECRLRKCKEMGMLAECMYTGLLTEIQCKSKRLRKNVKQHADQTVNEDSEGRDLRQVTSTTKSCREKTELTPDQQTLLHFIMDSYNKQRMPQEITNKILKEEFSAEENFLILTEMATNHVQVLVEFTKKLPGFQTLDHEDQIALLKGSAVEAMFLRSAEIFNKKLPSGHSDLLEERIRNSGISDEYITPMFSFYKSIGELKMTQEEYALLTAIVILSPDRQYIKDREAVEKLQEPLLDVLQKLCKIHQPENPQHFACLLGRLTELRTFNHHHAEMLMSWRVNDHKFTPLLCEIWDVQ", "assay": "qHTS assay to identify small molecule agonists of the farnesoid-X-receptor (FXR) signaling pathway (AID 743220; active = well fitted activation curve with a large enough effect in the signal ratio in the repeat runs, not every such curve was filed as active; the % refers to the signal ratio)", "conditions": "HEK293T FXR-UAS-bla, beta-lactamase FRET ratio, 16 h; series mostly up to 62.6 µM; activation: at the top concentration", "outline": "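Beta-lactamase reporter under UAS control in GeneBLAzer FXR HEK 293T cells (5000/well) measured with LiveBLAzer FRET substrate after 2 h at room temperature. Compound exposure lasted 16 h at 37C.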", "values": [
      {"smiles": "N#CCCOCCOCCC#N", "activation": "-0.214%"},
      {"smiles": "Cc1cc(O)c2c(c1)C(=O)c1cccc(O)c1C2=O", "activation": "0.186%"},
      {"smiles": "C=CCOc1c(Br)cc(C(C)(C)c2cc(Br)c(OCC=C)c(Br)c2)cc1Br", "activation": "-0.293%"},
      {"smiles": "COc1cc2c3cc1Oc1cc(ccc1O)C[C@@H]1c4c(cc(OC)c(O)c4Oc4ccc(cc4)C[C@@H]3N(C)CC2)CC[N+]1(C)C", "activation": "9.33%"},
      {"smiles": "Cc1ccccc1N1CCN(CCc2nnc3n2CCCC3)CC1", "activation": "1.53%"},
      {"smiles": "NS(=O)(=O)c1cc2c(cc1Cl)NC(CC1CCCC1)NS2(=O)=O", "note": "(stereo unspecified)", "activation": "-1.07%"},
      {"smiles": "CC(=O)c1ccc(OCC(=O)N2CCCCC2)cc1", "activation": "0.55%"},
      {"smiles": "O=C1OC(=O)c2ccccc21", "activation": "-1.1%"},
      {"smiles": "O=S1(=O)CCCC1", "activation": "-1.93% [at 81.1 µM]"},
      {"smiles": "O=C(Oc1ccccc1C(=O)O)c1ccccc1O", "activation": "-0.372%"}
    ]},
    {"test_system": "not listed separately", "assay": "qHTS assay to identify small molecule antagonists of the farnesoid-X-receptor (FXR) signaling pathway - cell viability counter screen (AID 743221); note: nearly all actives have a fitted effect of over 50% in size", "conditions": "FXR-bla HEK293T viability, CellTiter-Glo luminescence, 16 h; series mostly up to 62.6 µM; activity change, negative = cytotoxicity: at the top concentration", "outline": "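Compound effects on cell number were measured as CellTiter-Glo luminescence in HEK 293T cells expressing FXR-UAS-bla, after 16 h at 37 C with 50 uM CDCA (final).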", "values": [
      {"smiles": "C[Si]1(C)N[Si](C)(C)N[Si](C)(C)N1", "activity change, negative = cytotoxicity": "-2.78%"},
      {"smiles": "O=C(COCCOCCOCC(=O)Nc1c(I)cc(I)c(C(=O)O)c1I)Nc1c(I)cc(I)c(C(=O)O)c1I", "activity change, negative = cytotoxicity": "14.9%"},
      {"smiles": "C[C@H]1O[C@H](O[C@H]2[C@H](O)[C@@H](O)[C@@H](O[C@H]3[C@H](O)[C@@H](O)[C@H](O)O[C@@H]3CO)O[C@@H]2CO)[C@H](O)[C@@H](O)[C@@H]1N[C@H]1C=C(CO)[C@@H](O)[C@H](O)[C@H]1O", "activity change, negative = cytotoxicity": "3.81%"},
      {"smiles": "CCCCCC1CCCC(=O)O1", "note": "(stereo unspecified)", "activity change, negative = cytotoxicity": "-18.3%"},
      {"smiles": "Nc1cc(Cl)cc(S(=O)(=O)O)c1O", "activity change, negative = cytotoxicity": "-2.07% [at 81.1 µM]"},
      {"smiles": "Cc1oc(=O)oc1CN1CCN(c2cc3c(cc2F)c(=O)c(C(=O)O)c2n3C(C)S2)CC1", "note": "(stereo unspecified)", "activity change, negative = cytotoxicity": "-2.31%"},
      {"smiles": "COC(OC)C(C)c1ccccc1", "note": "(stereo unspecified)", "activity change, negative = cytotoxicity": "-6.02%"},
      {"smiles": "CCNC(=O)/C=C/c1cccc(Br)c1", "activity change, negative = cytotoxicity": "0.457%"},
      {"smiles": "N#CCCOCCOCCC#N", "activity change, negative = cytotoxicity": "-1.85%"},
      {"smiles": "Nc1ccc(S(=O)(=O)NC(=O)c2ccccc2)cc1", "activity change, negative = cytotoxicity": "-2.19%"},
      {"smiles": "CCCOC(=O)CCCCC(=O)OCCC", "activity change, negative = cytotoxicity": "0.943%"},
      {"smiles": "COc1cc(C=O)ccc1OC(=O)C(C)C", "activity change, negative = cytotoxicity": "-0.925%"},
      {"smiles": "CCC(O)C(C)(C)C", "note": "(stereo unspecified)", "activity change, negative = cytotoxicity": "16.3% [at 81.1 µM]"},
      {"smiles": "O=C(O)c1c(Cl)ccc(Cl)c1Cl", "activity change, negative = cytotoxicity": "-0.379%"},
      {"smiles": "CC(C)CCC(=O)CCC(C)C", "activity change, negative = cytotoxicity": "-4.1%"},
      {"smiles": "Cc1cc(O)c2c(c1)C(=O)c1cccc(O)c1C2=O", "activity change, negative = cytotoxicity": "3.74%"},
      {"smiles": "O=[Si]=O", "activity change, negative = cytotoxicity": "9.17%"},
      {"smiles": "CCC(=O)OCCC(C)CCC=C(C)C", "note": "(stereo unspecified)", "activity change, negative = cytotoxicity": "9.48%"},
      {"smiles": "C=CCOc1c(Br)cc(C(C)(C)c2cc(Br)c(OCC=C)c(Br)c2)cc1Br", "activity change, negative = cytotoxicity": "-6.49%"},
      {"smiles": "COc1cc2c3cc1Oc1cc(ccc1O)C[C@@H]1c4c(cc(OC)c(O)c4Oc4ccc(cc4)C[C@@H]3N(C)CC2)CC[N+]1(C)C", "activity change, negative = cytotoxicity": "-2.33%"},
      {"smiles": "Cc1ccccc1N1CCN(CCc2nnc3n2CCCC3)CC1", "activity change, negative = cytotoxicity": "-2.03%"},
      {"smiles": "NS(=O)(=O)c1cc2c(cc1Cl)NC(CC1CCCC1)NS2(=O)=O", "note": "(stereo unspecified)", "activity change, negative = cytotoxicity": "5.95%"},
      {"smiles": "CC(=O)c1ccc(OCC(=O)N2CCCCC2)cc1", "activity change, negative = cytotoxicity": "7.93%"},
      {"smiles": "O=S(=O)(O)CCO", "activity change, negative = cytotoxicity": "-1.05% [at 81.1 µM]"},
      {"smiles": "CNCc1ccccc1", "activity change, negative = cytotoxicity": "-15.3%"},
      {"smiles": "CN=C(NC#N)NCCSCc1csc(N=C(N)N)n1", "activity change, negative = cytotoxicity": "19.8%"},
      {"smiles": "C=C[Si](C)(C)O[Si](C)(C)C=C", "activity change, negative = cytotoxicity": "6.09%"},
      {"smiles": "COc1ccc(N=Nc2cc(C)c(N=Nc3ccc(S(=O)(=O)O)cc3)cc2OC)cc1", "activity change, negative = cytotoxicity": "-1.96%"},
      {"smiles": "O=C1OC(=O)c2ccccc21", "activity change, negative = cytotoxicity": "6.52%"},
      {"smiles": "CC(=O)OC(C)c1ccccc1", "note": "(stereo unspecified)", "activity change, negative = cytotoxicity": "-0.933%"}
    ]}
  ]
}
